The text below walks through data of PubChem BioAssay (NCATS).

The structures appear in SMILES notation. “And” between values parts separate entries of the source, which are not always exact repeats. Identical values can stand only once. Records with an inconclusive call do not appear. The source made the active and inactive calls. Unless noted, the call rests on the fitted dose curve; in most records, active means well fitted curve in the direction sought with a large enough effect; inconclusive means small, poorly fitted or top-dose-only effect, or another doubt; inactive means no such curve, though single readings can be large; an effect the other way counts as inactive or inconclusive.

For assay [1], the target named is Mitogen-activated protein kinase 10 (Mus musculus) (UniProt Q61831). In words: JNK3 AlphaScreen Assay (AID 530; active means well fitted curve in either direction with a large enough effect, not every such curve was filed as active;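 further: kinase came from lysate of stimulated human HepG2 cells; signal reports phosphorylation of biotinylated GST-cJun 1-79 at Ser73 with 10 µM ATP; on the % scale 0 is the no-effect control and ±100 the full control effect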). The method, boiled down:
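Biotinylated GST-cJun(1-79) served as substrate for JNK3 in HepG2 lysates stimulated with IL-1beta and TNF-alpha. ATP was 10 uM final, pH 7.6. Ser73 phosphorylation was quantified by AlphaScreen (680 nm excitation).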

A short description of assay [2]: Cell Viability - HUV-EC-C (AID 542).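 Further: cells exposed to compound for 40 hours; on the % scale 0 is the no-effect control and ±100 the full control effect; nearly all actives have a fitted effect of over 35% in size.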 The method, boiled down: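 Luminescent ATP read-out (CellTiter-Glo, 20 min room temperature) after 40 hr compound treatment of HUV-EC-C cells at 37 °C. Concentration-response data fitted with the standard Hill equation to give AC50; tamoxifen and doxorubicin served as positive controls.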
Assay [3] can be described thus: Cell Viability - Mesenchymal (AID 546).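 Further: cells exposed to compound for 40 hours before reading; 0% = DMSO only and -100% = 100 µM tamoxifen.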 The method, boiled down: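 In this qHTS cytotoxicity format, glomerulus-derived human mesenchymal kidney cells received compound for 40 hr, then luciferase-based ATP quantitation. Concentration-response data were fitted with the Hill equation.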
The nature of assay [4]: Cellular Toxicity (caspase-3) Mesangial (AID 660).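 Further: combined caspase 3 and 7 activity read by Caspase-Glo luminescence; cells exposed to compound for 16 h before the caspase read.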 The method, boiled down:
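Luminescent Caspase-Glo 3/7 readout (aminoluciferin substrate cleavage, 20 min RT) after 16 h compound exposure at 37 °C of normal human mesangial cells. Signal increase normalized between DMSO basal and 100 uM tamoxifen; Hill-equation AC50.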

Assay [5] in a line: Cellular Toxicity (caspase-3) Renal Proximal Tubule (AID 667).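 Further: cells exposed to compound for 16 hours at 37 °C before detection; 0% = DMSO basal and 100% = 10 µM staurosporine.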 The method, boiled down:
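Caspase 3/7 activation measured by luminescent aminoluciferin release in primary rat proximal tubule cells after 16 hr compound exposure at 37 °C. AC50 from Hill-fitted concentration-response, scaled between DMSO and 10 uM staurosporine.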

The target of assay [6] is Cytochrome P450 3A4 (Homo sapiens) (UniProt P08684). Briefly: qHTS Assay for Inhibitors and Substrates of Cytochrome P450 3A4 (AID 884). Further: nearly all actives have a fitted effect of over 50% in size. Further: potency means the concentration at half of the fitted maximal effect. In short, it runs like this: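 Luminescent readout of luciferin produced by CYP3A4 (20 nM) dealkylation of Luciferin-PPXE, 25 uM (its KM). NADPH-driven reaction ran 60 min at RT after 10 min compound preincubation; data scaled to 57 uM ketoconazole as 100% inhibition.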
Cytochrome P450 3A4 (Homo sapiens), sequence (P08684 whole entry, looked up): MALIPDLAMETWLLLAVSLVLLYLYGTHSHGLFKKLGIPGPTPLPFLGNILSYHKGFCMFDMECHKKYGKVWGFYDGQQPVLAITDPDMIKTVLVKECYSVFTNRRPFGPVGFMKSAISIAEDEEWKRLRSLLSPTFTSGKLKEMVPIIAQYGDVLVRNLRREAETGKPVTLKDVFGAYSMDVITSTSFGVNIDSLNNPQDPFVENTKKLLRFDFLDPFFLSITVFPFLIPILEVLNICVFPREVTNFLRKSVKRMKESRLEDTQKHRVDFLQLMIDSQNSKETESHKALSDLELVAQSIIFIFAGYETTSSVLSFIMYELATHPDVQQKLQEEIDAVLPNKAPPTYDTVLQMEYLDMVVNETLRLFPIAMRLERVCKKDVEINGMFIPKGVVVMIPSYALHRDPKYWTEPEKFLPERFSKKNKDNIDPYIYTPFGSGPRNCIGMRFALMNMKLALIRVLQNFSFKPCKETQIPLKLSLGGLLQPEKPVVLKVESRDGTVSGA
A general note: Quantitative high-throughput screening tests each substance at several concentrations.

Assay [7] is described as follows: MultiTox-Fluor Cytotoxicity Assay - LYMP1-001 - Live Cells (AID 947).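 Further: 0% = DMSO only and full inhibition = tetraoctylammonium bromide control.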
The nature of assay [8]: Cell Viability - LYMP2-005 (AID 967). Further: potency means the concentration at half of the fitted maximal effect. The method, boiled down: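 LYMP2-005 human lymphoblastoid cells (2500/well) were treated with compounds for 24 h at 37 C. Intracellular ATP was then measured by CellTiter-Glo luminescence after 30 min at room temperature. AC50 values came from Hill-equation fits of qHTS concentration-response data.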
The nature of assay [9]: Cell Viability - LYMP2-016 (AID 984).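 Further: cells exposed to compound for 24 hours at 37 °C; on the % scale 0 is the no-effect control and ±100 the full control effect; nearly all actives have a fitted effect of over 55% in size.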 The method, boiled down:
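Cytotoxicity was scored by luminescent ATP content (CellTiter-Glo) after 24 h compound exposure at 37 C of a human lymphoblastoid line at 2500 cells/well. Concentration-response data were fitted to the Hill equation for AC50.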

The nature of assay [10]: Cell Viability - LYMP2-024 (AID 988).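 Further: plate controls were DMSO only for no effect and 92 µM tetraoctylammonium bromide for full effect; nearly all actives have a fitted effect of over 60% in size.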 The method, boiled down:
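ATP-based luminescence (CellTiter-Glo, 30 min RT) after 24 h compound exposure at 37 C of 2500 lymphoblastoid cells/well; decrease in ATP taken as cytotoxicity. qHTS concentration-response fitted to standard Hill equation for AC50.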

Assay [11] deals with Vitamin D3 receptor (Homo sapiens) (UniProt P11473). In words: qHTS assay for small molecule antagonists of vitamin D receptor signaling (AID 588541; calls by dose curve;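 further: receptor activated by calcitriol during compound treatment; on the % scale 0 is the no-effect control and ±100 the full control effect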). The method, boiled down: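 VDR-UAS-bla HEK293T cells (2000/well, 2% charcoal-stripped FBS) were treated with titrated compounds plus 1-alpha,25-dihydroxyvitamin D3 (50 nM or 3 nM final) for 16 h at 37 C. CCF4 beta-lactamase fluorescence was read; Hill fits gave IC50.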
Vitamin D3 receptor (Homo sapiens), sequence (P11473 whole entry, looked up): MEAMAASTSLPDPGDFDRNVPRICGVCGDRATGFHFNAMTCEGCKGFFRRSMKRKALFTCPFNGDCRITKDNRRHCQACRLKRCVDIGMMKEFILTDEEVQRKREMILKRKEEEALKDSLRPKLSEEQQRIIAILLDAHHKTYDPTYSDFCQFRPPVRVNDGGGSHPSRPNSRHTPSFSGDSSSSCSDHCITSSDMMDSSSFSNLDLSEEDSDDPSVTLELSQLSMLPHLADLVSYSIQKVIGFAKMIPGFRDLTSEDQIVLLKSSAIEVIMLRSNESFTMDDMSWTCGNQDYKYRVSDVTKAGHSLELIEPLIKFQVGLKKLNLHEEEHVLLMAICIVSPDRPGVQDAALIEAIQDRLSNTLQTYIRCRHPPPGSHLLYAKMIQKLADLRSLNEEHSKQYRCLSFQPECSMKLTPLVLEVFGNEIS

Assay [12] in a line: qHTS assay for small molecule antagonists of retinoid X receptor alpha signaling (AID 588546).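 Further: cells stimulated with 9-cis-retinoic acid as agonist; on the % scale 0 is the no-effect control and ±100 the full control effect.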 To be noted: HEK293T RXRa-UAS-bla, beta-lactamase ratio, antagonist mode; measured here: W530 green channel, cytotoxicity proxy. In short, it runs like this:
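Beta-lactamase reporter inhibition, read as CCF4 fluorescence ratio (ex 405, em 460/530 nm) after 2 h at RT. HEK293T UAS-bla cells, 2500/well, were stimulated with 9-cis-RA at 500 or 100 nM final alongside test compound for 18 h at 37 C.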

Assay [13] deals with Voltage-gated inwardly rectifying potassium channel KCNH2 (Homo sapiens) (UniProt Q12809). In words: qHTS Assay for Small Molecule Inhibitors of the Human hERG Channel Activity (AID 588834).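 Further: lower thallium flux fluorescence means stronger hERG block; nearly all actives have a fitted effect of over 50% in size.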 Further: potency means the concentration at half of the fitted maximal effect. The method, boiled down: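 hERG block measured as reduced thallium-dye (FluxOR) fluorescence after stimulation buffer addition, read over 2 min. Cells were hERG-BacMam-transduced U2OS exposed to compound ~10 min […]; concentration-response fitted with Hill equation for AC50.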
Voltage-gated inwardly rectifying potassium channel KCNH2 (Homo sapiens), sequence (Q12809 whole entry, looked up): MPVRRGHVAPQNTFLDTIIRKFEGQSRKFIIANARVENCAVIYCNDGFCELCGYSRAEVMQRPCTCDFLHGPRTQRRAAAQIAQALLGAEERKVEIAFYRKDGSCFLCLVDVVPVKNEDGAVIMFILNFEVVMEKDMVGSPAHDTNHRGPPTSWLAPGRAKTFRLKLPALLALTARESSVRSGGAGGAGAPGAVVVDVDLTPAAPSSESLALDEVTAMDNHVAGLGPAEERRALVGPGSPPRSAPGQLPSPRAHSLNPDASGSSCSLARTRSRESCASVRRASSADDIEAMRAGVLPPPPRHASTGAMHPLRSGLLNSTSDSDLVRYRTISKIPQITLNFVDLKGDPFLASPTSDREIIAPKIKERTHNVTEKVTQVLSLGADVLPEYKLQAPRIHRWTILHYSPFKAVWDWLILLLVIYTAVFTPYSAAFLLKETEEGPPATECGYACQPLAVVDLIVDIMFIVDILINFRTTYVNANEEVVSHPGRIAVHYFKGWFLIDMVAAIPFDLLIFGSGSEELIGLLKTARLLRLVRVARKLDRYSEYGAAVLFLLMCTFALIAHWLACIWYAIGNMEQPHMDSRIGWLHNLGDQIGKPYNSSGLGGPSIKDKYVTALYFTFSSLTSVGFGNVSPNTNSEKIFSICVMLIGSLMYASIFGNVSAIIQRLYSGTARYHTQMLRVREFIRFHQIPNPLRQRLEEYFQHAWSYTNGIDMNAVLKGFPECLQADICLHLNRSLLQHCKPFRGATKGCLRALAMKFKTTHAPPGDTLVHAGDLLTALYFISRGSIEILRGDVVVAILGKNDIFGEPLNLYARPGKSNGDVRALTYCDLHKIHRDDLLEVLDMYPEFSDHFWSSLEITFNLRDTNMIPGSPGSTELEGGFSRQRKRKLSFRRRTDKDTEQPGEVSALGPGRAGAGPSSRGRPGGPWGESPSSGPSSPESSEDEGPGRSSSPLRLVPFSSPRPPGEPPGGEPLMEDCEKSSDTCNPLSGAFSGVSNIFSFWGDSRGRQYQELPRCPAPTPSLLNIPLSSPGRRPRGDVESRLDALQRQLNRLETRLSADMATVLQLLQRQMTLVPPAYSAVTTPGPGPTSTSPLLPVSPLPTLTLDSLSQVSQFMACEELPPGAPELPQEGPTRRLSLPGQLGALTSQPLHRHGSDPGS

The nature of assay [14]: qHTS assay for small molecule disruptors of the mitochondrial membrane potential - 1 hr assay (AID 651754; calls by dose curve; further: nearly all actives have a fitted effect of over 35% in size; further: potency means the concentration at half of the fitted maximal effect). The method, boiled down: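 Read-out: dye fluorescence at 490 nm ex/535 nm em (monomers) and 540 nm ex/590 nm em (aggregates) in HepG2 cells. Compound exposure 1 hr at 37C, followed by 30 min dye loading.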
The nature of assay [15]: qHTS assay for cell viability of HEK293 cells (AID 743288). Further: on the % scale 0 is the no-effect control and ±100 the full control effect; nearly all actives have a fitted effect of over 50% in size. To be noted: ATP luminescence (CellTiter-Glo), 18 h, stronger effect = lower value. The method, boiled down:
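Readout is luciferase-coupled ATP content (CellTiter-Glo luminescence, 30 min room temperature) as a measure of metabolically competent cells. Parental HEK293 cells were plated 5 h or more before compound addition, then treated 18 h at 37 C.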

Assay [16] addresses Nuclear receptor subfamily 1 group I member 2 (Rattus norvegicus) (UniProt Q9R1A7). Briefly: qHTS assay for small molecule activators of the rat pregnane X receptor (rPXR) signaling pathway (AID 651751; call rule not given here; further: 0% is about no effect). To be noted: rPXR reporter cells, luciferase (One-Glo), 24 h.
The nature of assay [17]: qHTS assay for small molecule activators of the human pregnane X receptor (PXR) signaling pathway (AID 720659; call rule not given here; further: 0% is about no effect).
The nature of assay [18]: Cell Viability - N2a (AID 540).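 Further: cells exposed to compound for 40 h at 37 °C; plate controls were DMSO alone for no effect and tamoxifen control for full effect; nearly all actives have a fitted effect of over 45% in size.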 To be noted: N2a mouse neuroblastoma cell viability; activity change, negative = cytotoxicity: at 92.2 µM (top of the series). In short, it runs like this: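 N2a mouse neuroblastoma, 1500 cells/well, 5 hr settle; compound 40 hr, 37 °C; CellTiter-Glo 20 min RT; luminescence; Hill-fit AC50.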
Assay [19] can be described thus: Cell Viability - Renal Proximal Tubule (AID 545).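 Further: cells exposed to compound for 40 hours; 0% = DMSO only and -100% = 100 µM tamoxifen; nearly all actives have a fitted effect of over 40% in size.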 The method, boiled down: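 Viability taken as intracellular ATP (CellTiter-Glo luminescence) after 40 hr, 37 °C compound treatment of primary proximal tubule cells from rat kidney, 1000 cells/well; Hill-equation fits of qHTS concentration-response data gave AC50.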
Assay [20] in a line: Cell Viability - LYMP2-010 (AID 981).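 Further: cells exposed to compound for 24 hours at 37 °C; on the % scale 0 is the no-effect control and ±100 the full control effect; nearly all actives have a fitted effect of over 55% in size.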 In short, it runs like this:
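qHTS cytotoxicity, 1536-well: 2500 cells/well, 5 hr settle, 24 hr compound at 37 C, CellTiter-Glo 30 min RT, luminescence read. Decrease in ATP = toxicity; AC50 via standard Hill equation. Positive control tetraoctylammonium bromide.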

Nuclear receptor subfamily 1 group I member 2 (Rattus norvegicus), sequence (Q9R1A7 whole entry, looked up): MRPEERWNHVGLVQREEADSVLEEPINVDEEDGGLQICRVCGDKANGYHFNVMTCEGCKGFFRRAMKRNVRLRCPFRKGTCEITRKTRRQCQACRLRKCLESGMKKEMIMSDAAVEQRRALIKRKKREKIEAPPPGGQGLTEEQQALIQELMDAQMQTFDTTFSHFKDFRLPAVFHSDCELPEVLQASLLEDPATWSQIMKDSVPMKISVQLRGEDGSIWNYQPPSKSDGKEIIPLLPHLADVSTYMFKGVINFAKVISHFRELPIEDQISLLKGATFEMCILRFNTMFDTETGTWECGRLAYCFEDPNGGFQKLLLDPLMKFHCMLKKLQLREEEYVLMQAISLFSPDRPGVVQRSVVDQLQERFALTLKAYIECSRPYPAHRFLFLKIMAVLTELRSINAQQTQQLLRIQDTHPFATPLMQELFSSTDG

On to `Oc1ccc(Cl)c(Cl)c1`, for which the Potency result in [1], in [2], in assay [3], in [6], in [8] and in [9] was “inactive” throughout. Moreover, the Potency entry in [10] and in [13] was “inactive” throughout. The compound was classed as inactive in assay [4], in assay [5], in assay [7], in assay [11] and in [17]. Also, the max response in [12] is -0.477%; in assay [15], 7.88% (inactive); in assay [16] it was -0.245% (inactive). In addition, the Potency in assay [14] was 33.5 µM (active).
For `CCCCC(=O)Cl`, the Potency entry in assay [1], in assay [18], in assay [2], in assay [6], in [8] and in [20] was “inactive” each time. The Potency result in assay [9], in [10], in assay [13] and in [14] was “inactive” in each case. For the same compound, the call in [19], in [4], in assay [5], in assay [7], in assay [11] and in assay [17] was inactive. Moreover, the max response in [12] is -10.8%; in assay [16], 6.67% (inactive).
In the case of `[N-]=[N+]=[N-]`, the Potency result in assay [1], in assay [2], in assay [3], in assay [6], in assay [20] and in assay [9] was “inactive” throughout. Further, the Potency entry in assay [10], in [13] and in assay [14] was “inactive” in each case. Besides, the compound was classed as inactive in [19], in assay [4], in assay [5], in [11] and in assay [17]. In [8], the Potency was 2.51 µM (active). Also, the max response in assay [12] was -3.73%; in assay [15], 0.516% (inactive); in assay [16], -8.68% (inactive).
`CC(C)(C)C(O)(CCc1ccc(Cl)cc1)Cn1cncn1` (centres undefined): the Potency entry in assay [1], in assay [18], in assay [2], in assay [3], in assay [8] and in assay [20] was “inactive” each time. The Potency result in [9], in [10] and in [14] was “inactive” throughout. Besides, the compound was called inactive in [19], in assay [4], in assay [5], in assay [7] and in [11]. For the same compound, the Potency in assay [6] is 0.501 µM (active); in assay [13], 20 µM (active). Also, the max response was 3% and 12.6% in assay [12]; -1.87% (inactive) and -20% (inactive) in assay [15].
Take `CCOP(=S)(OCC)Oc1nc(Cl)c(Cl)cc1Cl`: the Potency entry in assay [18], in assay [2], in [3], in [8], in [20] and in assay [9] was “inactive” each time. Besides, the Potency entry in assay [10] is “inactive”. Moreover, the outcome in [19], in assay [4], in assay [5], in assay [7] and in assay [11] was inactive. In addition, the Potency in assay [6] is 5.01 µM (active). The figures for the max response in assay [12], in assay [15] and in [16] were -8.45% [middle of 4 runs], -7.97% (inactive) [middle of 4 runs] and 6.81% (inactive) [middle of 4 runs], respectively.
As to `Nc1cccc2ccccc12`, the Potency entry in [18], in [2], in assay [3], in [8], in assay [20] and in assay [9] was “inactive” throughout. Moreover, the Potency entry in assay [13] and in assay [14] was “inactive” each time. The compound was classed as inactive in assay [19], in [4], in assay [5] and in assay [7]. Also, the max response in assay [12] was -8.8%; in [15], -0.157% (inactive).
`Nn1cnnc1`: the Potency result in [1], in assay [18], in assay [3], in assay [6], in assay [8] and in assay [20] was “inactive” throughout. Besides, the Potency entry in assay [9], in assay [10], in assay [13] and in assay [14] was “inactive” throughout. For the same compound, the call in assay [19], in [5], in assay [7], in assay [11] and in assay [17] was inactive. Besides, the max response is -0.424% in assay [12], -1.3% (inactive) in assay [15] and 2.65% (inactive) in assay [16].
